Out of some 350,000 compounds screened, about 2,700 (0.77%) were called active. Shown is part of a subset that was picked to be rich in actives. Values without a mark were called inactive.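 Rule for the calls: active = inhibition reaching at least a set limit at 20 µM in the primary screen (cut at about 59% in these data); inactive = the rest.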

The assay has as its system glucose-6-phosphate dehydrogenase-6-phosphogluconolactonase (Plasmodium falciparum 3D7). Put plainly: PfG6PD enzyme inhibitors, primary screen, biochemical, fluorescence intensity, uHTS (AID 504690).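 Note: 0% = DMSO wells with substrate and 100% = DMSO wells lacking glucose-6-phosphate.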 Particulars: PfGluPho enzyme, NADPH resazurin-diaphorase fluorescence; at 20 µM; active compounds read high. (In general: Resazurin is reduced to fluorescent resorufin, in cell work by metabolically active cells.)
For orientation: inhibition means the drop in the measured response relative to a control, in per cent. On to `NC(=O)CSc1nnc(NC(=O)c2ccc(Br)o2)s1`, for which the inhibition was 21.1%.

Regarding `Cc1ccc(NC(=O)Cn2c(C)csc2=O)cc1`, the inhibition is 3.32%.

As for `CC1(OC(=O)CCc2ccccc2)C(=O)C=C2C=C(c3ccc(C#N)cc3)N(CCc3ccccn3)C=C2C1=O` (stereo not drawn), the inhibition was 44.1%.

Take `CN(C)N(C)C(=O)C(O)(c1ccccc1)c1ccccc1`: the inhibition was -19.5%.

In the case of `CC1(C)CC(=O)c2cc(OCC(=O)NCC3CCCO3)ccc2O1` (stereo not drawn), the inhibition is 7.52%.

Take `C[C@@H]1CN([C@@H](C)CO)S(=O)(=O)c2ccc(-c3ccc(C(=O)N(C)C)cc3)cc2O[C@@H]1CN(C)Cc1ccccc1C(=O)O`: the inhibition is 1.43%.

Take `O=C(COC(=O)Cn1cnc2ccccc2c1=O)NCc1ccccc1Cl`: the inhibition is 11%.

As to `O=C(Nc1nnc(-c2ccccc2)o1)c1cccc(S(=O)(=O)N2CCOCC2)c1`, the inhibition was 0.98%.

Regarding `O=C(Nc1ccc(N2CCN(C(=O)c3ccccc3)CC2)c(Cl)c1)c1cccnc1`, the inhibition is 17.8%.

For `CC(C)Cc1nnc(N)s1`, the inhibition was -0.68%.

For `CCOc1ccc(NS(=O)(=O)c2ccc(C(=O)NCC3CCCO3)cc2)cc1` (stereo not drawn), the inhibition was 9.67%.

On to `COc1ccc([N+](=O)[O-])cc1N(CC(O)Cn1nnc2ccccc21)S(=O)(=O)c1ccc(C)cc1` (stereo not drawn), for which the inhibition is -4.47%.

Turning to `Cc1cccc(C)c1NC(=O)C1CCCN1C(=O)OC(C)(C)C` (stereo not drawn), the inhibition is -0.36%.

Turning to `O=C(O)C1CCCN1c1nc(Cl)ccc1[N+](=O)[O-]` (stereo not drawn), the inhibition is 26.3%.

Take `CC1CCCCC1NC(=O)CCS(=O)(=O)c1ccc2c(c1)NC(=O)CO2` (stereo not drawn): the inhibition is 4.88%.

As for `NC(=O)CN1CCCC1c1ccc2c(c1)OCCO2` (stereo not drawn), the inhibition is 7.24%.

In the case of `O=C(COC(=O)CN1C(=O)C2CCCCC2C1=O)Nc1ccc(F)c(F)c1F` (stereo not drawn), the inhibition is 14.5%.

Turning to `O=S(=O)(Nc1cccc(Oc2ccc(Cl)cc2)n1)c1ccc(F)cc1`, the inhibition is -6%.

On to `COc1ccc(CC(=O)NCC(=O)N/N=C/c2cc(Br)ccc2OC)cc1`, for which the inhibition is 99.2% (active).

`C=CCc1cccc(/C=N/NC(=O)COc2ccc(-n3cnnn3)cc2)c1O`: the inhibition was -10.4%.

In the case of `COc1cc(C(F)(F)F)c(C(=O)N(C)c2ccc(Cl)cc2)cn1`, the inhibition was 5.85%.

For `COc1ccc(C(=O)Nc2ccccc2C(=O)N/N=C/c2ccc(O)c(OC)c2)cc1`, the inhibition was 63.8% (active).

For `CC1CCCN(C(=O)Cn2c(=O)oc3cc(S(=O)(=O)N4CCCCC4C)ccc32)C1` (stereo not drawn), the inhibition was -4.91%.

`Cn1c(-c2sccc2OCc2cccc(C(F)(F)F)c2)n[nH]c1=S`: the inhibition is 65.3% (active).

Turning to `C=CC(=O)Nc1ccc(Nc2ccnc(Nc3ccc(N4CCN(C)CC4)cc3)n2)cc1`, the inhibition was 77.4% (active).

Take `CC(=O)c1ccc(NC(=O)C2CCCN2S(=O)(=O)c2cccs2)cc1` (stereo not drawn): the inhibition was 14.3%.

As for `COc1cc(OC)c(C(=O)Nc2ccc(N(C)C)cc2)cc1OC`, the inhibition was 70.5% (active).

On to `O=C(COc1ccccc1)Nc1ccc(F)cc1`, for which the inhibition was -2.38%.

`CCn1nnc2cc(C(=O)Nc3ccc(C(=O)OC(C)C)cc3)ccc21`: the inhibition is 22.8%.

Consider `COc1cccc(C(CC(=O)NCCN2CCOCC2)NS(=O)(=O)c2ccc(C)cc2)c1OC` (stereo not drawn), for which the inhibition is 11%.

`COc1c(O)ccc2c1CN1CCc3cc4c(cc3C1C2)OCO4` (stereo not drawn): the inhibition was 75.1% (active).

As to `CCOc1ccc(NC(=O)c2cc(C)nc3ccccc23)cc1`, the inhibition was 6.27%.

Turning to `COc1cc(C(=O)NCc2ccncc2)cc(Br)c1OCc1ccccc1`, the inhibition is 10.8%.

Turning to `O=C(CSc1nnc(SCc2ccc(Cl)cc2)s1)N/N=C/c1ccccc1Cl`, the inhibition was 75.1% (active).

For `COCCN1C=C2C(=O)C(C)(OC(=O)C3CCCC3)C(=O)C=C2C=C1c1ccsc1` (stereo not drawn), the inhibition was 72.5% (active).

On to `CCOC(=O)Cn1nnnc1C`, for which the inhibition is -8.58%.

For the compound `O=C(C1CCN(S(=O)(=O)c2ccc(Br)s2)CC1)N1CCN(C2CCCCC2)CC1`, the inhibition is 3.65%.

Turning to `Cc1cccn2c(CN(C)C3CCCc4ccccc43)c(C(=O)N3CCOCC3)nc12` (stereo not drawn), the inhibition was 62.9% (active).

For the compound `O=C(/C=C/c1ccco1)Nc1ccc(Oc2ccccc2)cc1`, the inhibition was 62.8% (active).

On to `O=C(COc1ccc([N+](=O)[O-])cc1Cl)Nc1ccc2[nH]c(=O)[nH]c2c1`, for which the inhibition was 13.1%.

On to `CC(=O)Nc1nc2c(s1)C(=O)NCC(C)(C)C2`, for which the inhibition is -8.85%.

As to `CSc1ccc(S(=O)(=O)N2CCC(C(=O)NCc3ccncc3)CC2)cc1`, the inhibition was -30.2%.

As to `O=C1CSC(=S)N1c1ccc(O)cc1`, the inhibition is -5.81%.

In the case of `CCOC(=O)c1cc2c(=O)n3ccccc3nc2n(CC(C)C)c1=NC(=O)c1c(-c2c(F)cccc2Cl)noc1C`, the inhibition was 10.9%.

On to `CCOC(=O)c1cccc(NC(=O)CCn2nnc3ccccc32)c1`, for which the inhibition was -9.98%.

For the compound `CC(C)CCC(=O)Nc1cc(S(=O)(=O)N2CCOCC2)ccc1N1CCCC1`, the inhibition was 10.5%.

In the case of `COCC(C)NC(=O)CSc1nc2nn(-c3ccccc3)c(=O)c-2c2n1CCCCC2` (stereo not drawn), the inhibition is -8.52%.

On to `COC(=O)c1ccc(N2CCOCC2)c(NC(=O)c2ccc3c(c2)OCCO3)c1`, for which the inhibition was 9.1%.

Take `c1ccc2cc3c(NCCN4CCOCC4)ccnc3cc2c1`: the inhibition is 6.78%.

`COCCNC(=O)NC(=O)COC(=O)C1(c2ccc(Cl)cc2)CC1`: the inhibition was 8.76%.

As for `CC(C)n1cnc2c(NCc3ccccc3)cc(OCC3CCN(C)CC3)cc21`, the inhibition was 65.4% (active).

Take `CCCCNC(=O)c1ccccc1NC(=O)C1=C(C)OCCS1`: the inhibition is -13.5%.

Regarding `FC(F)(F)c1cccc(-c2cc3ccccc3nc2N2CCCC2)c1`, the inhibition was 13.8%.

As to `CCCC[C@H]1COCCS(=O)(=O)N1Cc1cccc(Cl)c1`, the inhibition was 14%.

With `Fc1ccc(/C=N/n2c(COc3ccccc3)n[nH]c2=S)cc1`, the inhibition is 27.2%.

Consider `COc1ccccc1Cn1c(C)nnc1-c1cnn(C)c1N`, for which the inhibition was -9.47%.

Turning to `CC(C)(C)c1cc2cccnc2n1Cc1ccccc1`, the inhibition was 2.96%.

With `CCN(c1ccc2c(c1)OCO2)S(=O)(=O)c1cc(Br)cc2c1N(C(=O)C1CC1)CC2`, the inhibition is 32.5%.

The values are drawn from PubChem BioAssay AID504690 (Sanford-Burnham Center for Chemical Genomics, 2011).
